These results are taken from PubChem BioAssay AID1159506 (National Center for Advancing Translational Sciences (NCATS), 2015).

Whole data set: some 59,000 sequences, median the read-out near -0.00055, cut for the lowest 2% near -2. Many of the other results were omitted from the sample, so the lowest values are more common in it than they were.

This experiment can be described thus: Identification of proteins required for the processing of the EWS-FLI1 nascent transcript.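 Further: robust z of luciferase light less the median z of siRNAs with the same seed.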 To be noted: TC32 Ewing sarcoma NR0B1-luc vs CMV-luc (EWS-FLI1 target promoter against control promoter), 48 h; screened at 20 nM (by protocol). Put shortly: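 Parallel TC32-NR0B1-luc and TC32-CMV-luc reverse transfections with 20 nM siRNA in RPMI-1640/10% FBS, luciferase measured 48 h later. Seed-adjusted z-scores from normalized, z-score-MAD transformed data; AllStars negative and siGL4 controls on each plate.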
UUGACUAUAAGUGCGUCUC against KMT2E showed a seed-corrected z-score of -2.36.

As for UCAUUGAUCUAAAACGACC against PPFIA1, the seed-corrected z-score was 0.863.

The sequence UCUGUUUUGAAGGACCUCU against ENTPD6 yielded a seed-corrected z-score of 0.116. UGUGGGAAAGCAGGUAUCU against ZNF815P gave a seed-corrected z-score of -1.11. The sequence AUAUGGUCAAAUGAGUUAG against KIF3B yielded a seed-corrected z-score of 1.67. Next, AUCUCUUUUAUCAGGGUUG against VEGFB: -2.11; UACACUCUAAGAGCUCUUC against BCAT1: 1.4; UCAGGUGUAGGAUUCCGAC against XAGE2: -2.85. Next, AUACUGAAAAUAGUACAUG against KMT5A: 0.332. Next, UUUGGAAGACUGGAGCAGG against CTIF: 0.631; UCGAUGAACAACCAUAUGC against PRKAA2: 0.499. Turning to UAGGGAUUCCCUGUAGUUC against COLEC10, the seed-corrected z-score is 1.57. With UUCUGUCCCAUAAAUAGAG against TMEM207 the figure was -0.0552; with UCCAGUACCUUUUCCUUGG against LOC199882, 0.35. As for UAUCCAACUAUCUAAACUG against TMEM184C, the seed-corrected z-score was -16.9. As to UACUAGAUGUGGUGCAUCC against RPS6KA3, the seed-corrected z-score amounted to 0.496. Next, UGAAUGACAUCCACUACCU against OR6K2: 1.02. Next, UCCAGUUGUACUUCUUGCC against GFOD1: -3.99; UGUACUUUGGAACUAGUCC against ENKUR: 0.00323. With UAAGAAAAAGCGGAGUUCG against FZD7 the figure was 0.0443; with AUACCGAAAACCUUCGCCC against ABCA3, 0.623. AAACAGAAGAGGGAGUGGG against LINC01567 came in with a seed-corrected z-score of -2.3. UCAGCAGAUCUUGACAGUC against LYZL6 showed a seed-corrected z-score of 0.253. With UCUGGUACUCAGAAGGUCC against COPS5 the figure was 1.12; with UAAUGUAACUACUUCCAUC against TM2D1, -0.144.

Take UUGCGGUAGACGAUGAUGC against ADAM8: the seed-corrected z-score was -1.99. AAAUCGACUACUGAGAACC against CUL9 displayed a seed-corrected z-score of 0.396. For the sequence UAAGCAUCUCACAAAAUCG against MITD1, the seed-corrected z-score turned out to be -0.778. With UGUACAGAGAGGGCAUGUG against BAIAP2L2 the figure was -1.82.

Take UUUCAGAUAAGCACGAAGC against EIF3M: the seed-corrected z-score was found to be 1.89. With UAUAGGCACGCUGCUAUUC against DIRC2 the figure was -2.73; with UUGUUACUAAGAUCAACAG against PIWIL4, -0.273. The sequence UAUAACAGCAGUAUCUGUC against TMEM215 yielded a seed-corrected z-score of 0.183. With UUCUGUAUUCUUCAGCGUG against OR4C16, the seed-corrected z-score is -0.379. Next, UAAAGGUCAAGCAGUCAGU against PVRL4: 0.651; UUAUUGGAGAGCACCUGGU against PADI3: 0.0879; UGAGGUUAUACGUUCCCUG against KIAA1549: -0.0625. Take UAAAGAGUAAAGGUCUUCC against ZNF540: the seed-corrected z-score was 0.799.

For UGUCUUUGUAGGCAGCUGG against CLDN14, the seed-corrected z-score was -2.18.

As for AAGUCUUCAAGAUCUAUUC against FGL2, the seed-corrected z-score was found to be 0.334. UAGUUGAAGAGGGCGUGGG against TAS1R3 had a seed-corrected z-score of -0.153. Next, UUCUCAGAAACUGCACGGC against SYNGR4: 0.497; UCGCUGUCCUUUAAGAGGC against NKAIN4: -0.183. On to UUCUUUGCCCGCUUGAGCU against CCDC86, for which the seed-corrected z-score is -0.859. UACUUUACAACAUAUGGGC against STK3: the seed-corrected z-score was found to be -0.0972. Next, AAAGGUACUCUUGGGCAGG against EEF1G: -0.242. With AACAUCACCAAAUAGCUGG against LIMS1 the figure was 0.191. As for UUAGAAGCCCGCGUGAUGU against HS6ST3, the seed-corrected z-score was 0.236. Next, UAACAUCUUCGAACUGCGG against MAU2: -1.35; UGUUUCUCUGACUUGAGUG against IFI27L2: -2.28. As to GGAUUUGCAGCGCAAAGCC against LYPD1, the seed-corrected z-score is -0.365. With AUCUGUAUUCUCACUAUAG against TTC23, the seed-corrected z-score stood at -1.15. With UAUAUGUCUUGAUUAUCCU against NMS the figure was 0.309. Next, UAUCUUAUUUCAUCGUUUC against PTGS1: -0.545; UUCGAAAUGCCUGAUAGCC against P3H2: 0.287.

In turn, UUAGCUGCGUCAGAUAUCG against RPS6KA2 came in with a seed-corrected z-score of -2.67. With UUGAUGGAUAGUCAUCACG against RBMX the figure was -0.224; with AUAGGUGAGACGGAGGCUC against VASN, 0.00423.

For the sequence UACAGCUCCGAAAAACUCC against SIPA1, the seed-corrected z-score amounted to -1.18. Sequence UCAGGGUAUUUGGUGAGGG against KCTD1 returned a seed-corrected z-score of -0.632. In turn, UAUAGUAAAGCCCAGACGG against CNTNAP3 gave a seed-corrected z-score of -2.74.

For the sequence AUAUCUAUAAUACCCUCCG against APIP, the seed-corrected z-score came to 0.416. Sequence UGAGUCAUAAGAAGGGUCU against FLI1 yielded a seed-corrected z-score of -6.98. With UUUGAGUCCUCAUGGGUGG against GTF3C4 the figure was 1.63.

Consider AUUGUAUACAGCGAGUUCU against GP1BA, for which the seed-corrected z-score was 0.181. Next, AAAGCUGGAAUAAAUAGUC against DLX5: -0.397.
